In PubChem BioAssay AID743187 (National Center for Advancing Translational Sciences (NCATS), 2013):
Some of the results follow. Records with an inconclusive call do not appear. A number with no mark means an inactive call. The source made the active and inactive calls. Calls come from the whole dose curve; as a rule, active = well fitted inhibition curve with a large enough effect; inconclusive = small, poorly fitted or top-dose-only effect; inactive = no such curve, though single readings can be large or run the other way.

molecular target: Peroxisomal multifunctional enzyme type 2 (Homo sapiens) (UniProt P51659); assay: Extended Characterization of HPGD Inhibitors: Counterscreen Against HSD17b4; settings: purified HSD17B4, estradiol/NAD+, NADH fluorescence; series mostly up to 57.1 µM; activity change, negative = inhibition: at the top concentration
Source text: The central role of HPGD is to inactivate prostaglandins such as prostaglandin E2 (PGE2) or prostaglandin D2 (PGD2). These prostaglandins are involved in a number of processes, including inflammation, differentiation, and cellular signaling, which makes HPGD an important target for pharmacological intervention. The […] enzyme 17b-hydroxysteroid dehydrogenase […] (HSD17b4 catalyzes the NAD+-dependent oxidation of a variety of substrates including acyl-CoAs, androgens and neurosteroids, as well as bile acids. HSD17b4 activity was screened by utilizing an electron donor (estradiol) and NAD+ as an electron acceptor/cofactor. An increase in the fluorescence intensity due to conversion of NAD+ to NADH was used to measure the enzyme activity.. NIH Chemical Genomics Center [NCGC] NIH Molecular Libraries Probe Centers Network [MLPCN] MLPCN Grant: MH084681 Assay Submitter (PI): Structural Genomics Consortium
3 uL of enzyme (final concentration 100 nM) or buffer were dispensed into a 1,536-well solid-bottom black plate (Greiner Bio One, Monroe, NC) followed by pin-tool transfer (23 nL) of compound (final concentration range 324 pM to 57.2 uM) and control (CID-24867619, final concentration range 5.23 nM to 11.4 uM). Samples were incubated (RT, protected from light) for 15 minutes followed by a 1 uL substrate addition of NAD+ and Estradiol (final concentrations of 1 mM and 50 uM, respectively, in 15% DMSO). Plates were centrifuged at 1,000 rpm for 15 seconds, then read immediately on a ViewLux High-throughput CCD imager (Perkin-Elmer) equipped with standard UV fluorescence optics (340 nm excitation, 450 nm emission), incubated for 1 hour (RT, protected from light) followed by a second read. Data were normalized ([…]) against no-enzyme (positive) and enzyme-containing (neutral) wells.

Sequence of Peroxisomal multifunctional enzyme type 2 (Homo sapiens) (P51659 whole entry, looked up): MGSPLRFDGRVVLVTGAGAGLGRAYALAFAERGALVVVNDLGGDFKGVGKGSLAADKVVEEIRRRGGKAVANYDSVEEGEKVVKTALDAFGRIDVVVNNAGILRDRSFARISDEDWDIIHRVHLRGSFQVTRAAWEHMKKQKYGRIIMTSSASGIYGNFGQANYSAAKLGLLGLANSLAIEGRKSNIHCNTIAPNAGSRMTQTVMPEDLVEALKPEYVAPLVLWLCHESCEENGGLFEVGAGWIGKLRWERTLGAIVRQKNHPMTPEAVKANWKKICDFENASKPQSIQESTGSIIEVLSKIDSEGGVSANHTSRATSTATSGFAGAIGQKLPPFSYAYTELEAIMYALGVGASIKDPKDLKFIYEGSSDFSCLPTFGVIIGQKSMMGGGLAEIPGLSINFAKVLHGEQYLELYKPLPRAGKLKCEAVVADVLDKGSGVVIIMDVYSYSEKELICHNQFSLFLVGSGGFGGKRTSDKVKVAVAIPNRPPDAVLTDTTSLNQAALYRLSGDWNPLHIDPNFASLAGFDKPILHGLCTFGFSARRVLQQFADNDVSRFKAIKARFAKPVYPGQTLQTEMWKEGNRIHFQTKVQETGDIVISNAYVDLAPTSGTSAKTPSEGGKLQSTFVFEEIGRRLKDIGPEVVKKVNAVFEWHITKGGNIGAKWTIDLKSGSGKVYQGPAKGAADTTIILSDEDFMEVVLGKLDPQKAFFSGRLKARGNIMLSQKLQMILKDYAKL

Structure (SMILES) | activity change, negative = inhibition [%] | Potency
COc1cccc(NC(=S)N2CCN(c3ccccc3C(F)(F)F)CC2)n1 | -11.1 | –
FC(F)(F)c1cccc(N2CCN(C(=S)Nc3ccncc3)CC2)c1 | -27.4 | –
Cc1cc(-c2nnc3n2CCCCC3)c(C)n1-c1cccc(Cl)c1 | -8.23 | –
Cc1cc(C)nc(NC(=S)N2CCN(c3ccc4nonc4c3)CC2)c1 | 0.76 | –
Cc1cc(C)nc(NC(=S)N2CCN(c3cccc(C#N)c3)CC2)c1 | -28.4 | –
COc1cccc(NC(=S)N2CCN(c3ccc(Cl)cc3Cl)CC2)n1 | -23.8 | –
COc1ccnc(NC(=S)N2CCN(c3ncc(C(F)(F)F)cc3Cl)CC2)c1 | -22.7 | –
Cc1cc(C)nc(NC(=S)N2CCN(c3ccc(Cl)cc3C(F)(F)F)CC2)c1 | – | 24.1 µM (active)
